Records with an inconclusive call do not appear. Calls of active or inactive are those of the source. The call rests on the fitted dose curve; in most records, active means well fitted inhibition curve with a large enough effect; inconclusive means small, poorly fitted or top-dose-only effect; inactive means no such curve, though single readings can be large or run the other way.
Test: Primary qHTS for small molecule stabilizers of the endoplasmic reticulum resident proteome: Secreted ER Calcium Modulated Protein (SERCaMP) assay (AID 1508630)
Settings: SH-SY5Y GLuc-SERCaMP (Gaussia luciferase released on ER calcium loss) secretion, thapsigargin, luminescence; series mostly up to 38.4 µM
How it was run: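 GLuc-SERCaMP-expressing SH-SY5Y cells, pretreated 16 h with compound, are challenged with thapsigargin to empty ER calcium stores; after 4 h, coelenterazine is added directly to the medium and luminescence is imaged.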

Potency, inactive:
C=C1C[C@H](OC(=O)C(C)(O)CCl)C2C(=C)C(=O)O[C@@H]2C2C1C[C@H](O)[C@]2(O)CCl (some centres not stated)
COc1c(O)cc2c(=O)oc3c(OC)c(O)cc4c(=O)oc1c2c34
CC1=CC(=O)C2=C(C)C[C@H](OC(=O)Cc3ccccc3)C3[C@H](OC(=O)[C@H]3C)C12 (some centres not stated)
CC1=C(C(N)=O)N2C(=O)[C@@H](NC(=O)Cc3ccccc3)C2SC1 (some centres not stated)
CC(C)=CCCC1=CC[C@H](C(=O)O)[C@H](C(=O)O)C1
CC(=O)O[C@@H]1CC2C(C)(C)C(=O)C=C[C@]2(C)C2CC[C@]3(C)C(=CC[C@H]3C3CO[C@@H](C(C)(C)O)[C@H](O)C3)[C@@]21C (some centres not stated)
COc1ccccc1Oc1coc2cc(O)ccc2c1=O
COc1ccc2c(c1)OC[C@H]1c3cc4c(cc3O[C@@H]21)OCO4
C[C@@H]1Oc2ccccc2C=C1/C=C/C(=O)O
Cn1c(=O)c(-c2ccccc2)c(O)c2ccccc21
CC1=CC2C(=O)c3cccc(O)c3C(=O)C2C(O)=C1 (configuration not stated)
Cc1csc(-c2coc3cc(O[C@@H]4O[C@H](CO)[C@@H](O)[C@@H](O)[C@H]4O)ccc3c2=O)n1
O=C(NC[C@H](O)c1ccccc1)c1ccccc1
O=C(O)C(O)C(O)(Cc1ccc(O)cc1)C(=O)O (configuration not stated)
CC1(O)/C=C\C=C(\CO)C2CC(C)(C)C2(O)CC1 (configuration not stated)
N=c1ccn2c(n1)OCC1C2O[C@@H](O)[C@H]1O (some centres not stated)
COc1cc2c(cc1OC)C1N(CC2)C(=O)CCC12C(=O)CCCC2=O (configuration not stated)
COc1ccc(C2c3[nH]c4ccccc4c3CC3C(=O)N(CCc4ccc(OC)c(OC)c4)CC(=O)N32)cc1 (configuration not stated)
COc1cc(C(=O)Oc2ccc3c(OC)c4ccoc4nc3c2OC)cc(OC)c1OC
C/C=C(\C)C(=O)O[C@H]1CC(C)=C2C(=O)C=C(C)C2[C@@H]2OC(=O)[C@@](C)(OC(=O)C=C(C)C)C21 (some centres not stated)
COc1cc2c(cc1OC)C(c1c[nH]c3ccccc13)NCC2 (configuration not stated)
COc1cc(/C=C/C(=O)c2c(O)cc(C)oc2=O)ccc1O

— PubChem BioAssay (NCATS)
